Experimental data: publication PMC7862700, “An all-to-all approach to the identification of sequence-specific readers for epigenetic DNA modifications on cytosine”

Key:
Experiment in all cases: DAPPL (digital affinity profiling via proximity ligation, sequencing); 10 mM Tris-HCl pH 7.5, 50 mM NaCl, 1 mM DTT, 4% glycerol, room temperature, 30 min; GST-TFs on glutathione beads, 16-mer random dsDNA library, 0.1% formaldehyde crosslink after washing; high values mean tight binding
Settings in all cases: protein: recombinant; tags: N-terminal GST; dsDNA, one strand shown
[1] = biological target: T1, ERF (Homo sapiens, UniProt P50548 1-548)
T1 sequence: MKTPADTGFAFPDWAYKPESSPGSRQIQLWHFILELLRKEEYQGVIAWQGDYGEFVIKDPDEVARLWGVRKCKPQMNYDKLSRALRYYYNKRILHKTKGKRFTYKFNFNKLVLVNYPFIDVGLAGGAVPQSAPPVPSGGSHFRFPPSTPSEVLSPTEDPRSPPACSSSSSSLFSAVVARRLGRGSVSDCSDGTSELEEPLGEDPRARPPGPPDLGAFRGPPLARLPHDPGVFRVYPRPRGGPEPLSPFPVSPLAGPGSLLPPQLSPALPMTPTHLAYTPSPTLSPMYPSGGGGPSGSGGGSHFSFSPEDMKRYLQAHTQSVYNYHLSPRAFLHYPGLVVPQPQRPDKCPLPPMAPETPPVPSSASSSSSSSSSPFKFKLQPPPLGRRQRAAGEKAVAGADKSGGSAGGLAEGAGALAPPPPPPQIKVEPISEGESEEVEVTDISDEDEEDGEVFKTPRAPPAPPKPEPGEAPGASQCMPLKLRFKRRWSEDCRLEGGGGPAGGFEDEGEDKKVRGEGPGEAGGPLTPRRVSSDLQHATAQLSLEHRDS
In short: (§1)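 In yeast, human transcription factors were expressed with a GST fusion, then pulled down on glutathione beads and given DNA barcodes. Pooled with a tag-only sample, they were exposed to 200 nmole of a 16-mer random double-stranded DNA library (Tris/NaCl/DTT/glycerol buffer, room temperature, 30 min), washed, crosslinked with 0.1% formaldehyde, proximity-ligated using BsaI/T4 ligase for 1 h at 37 °C, PCR-amplified and read on an Illumina NextSeq500. Each hexamer's frequency of reads for a factor, divided by the matching frequency for the tag-only sample, gives the binding signal.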

[2] = biological target: T2, ETV3L (Homo sapiens, UniProt Q6ZN32 1-361)
T2 sequence: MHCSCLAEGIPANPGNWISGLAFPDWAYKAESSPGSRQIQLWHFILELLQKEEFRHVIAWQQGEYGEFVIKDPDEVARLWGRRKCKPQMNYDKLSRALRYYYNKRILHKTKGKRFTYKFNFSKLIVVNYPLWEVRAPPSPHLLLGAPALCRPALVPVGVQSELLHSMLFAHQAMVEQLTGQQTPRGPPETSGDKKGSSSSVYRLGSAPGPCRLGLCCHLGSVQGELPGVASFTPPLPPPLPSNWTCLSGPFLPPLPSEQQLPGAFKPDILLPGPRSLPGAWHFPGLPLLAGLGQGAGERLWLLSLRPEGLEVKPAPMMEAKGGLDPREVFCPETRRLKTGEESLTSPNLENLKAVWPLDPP
In short: as §1

[3] = biological target: T3, ETS2 (Homo sapiens, UniProt P15036 1-469)
T3 sequence: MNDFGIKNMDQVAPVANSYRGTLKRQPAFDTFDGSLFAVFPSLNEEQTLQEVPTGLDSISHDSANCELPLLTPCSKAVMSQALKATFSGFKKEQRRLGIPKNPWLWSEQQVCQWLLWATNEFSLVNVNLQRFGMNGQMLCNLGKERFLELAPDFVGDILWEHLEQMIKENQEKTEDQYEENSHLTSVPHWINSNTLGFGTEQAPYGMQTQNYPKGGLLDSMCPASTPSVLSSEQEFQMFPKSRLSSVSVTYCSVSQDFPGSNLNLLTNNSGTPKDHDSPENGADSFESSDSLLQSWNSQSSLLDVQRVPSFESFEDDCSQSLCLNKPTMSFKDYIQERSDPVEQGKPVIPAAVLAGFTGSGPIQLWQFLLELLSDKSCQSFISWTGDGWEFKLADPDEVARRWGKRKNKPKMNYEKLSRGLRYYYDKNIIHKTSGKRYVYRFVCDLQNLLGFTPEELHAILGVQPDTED
In short: as §1

[4] = biological target: T4, SPDEF (Homo sapiens, UniProt O95238 1-335)
T4 sequence: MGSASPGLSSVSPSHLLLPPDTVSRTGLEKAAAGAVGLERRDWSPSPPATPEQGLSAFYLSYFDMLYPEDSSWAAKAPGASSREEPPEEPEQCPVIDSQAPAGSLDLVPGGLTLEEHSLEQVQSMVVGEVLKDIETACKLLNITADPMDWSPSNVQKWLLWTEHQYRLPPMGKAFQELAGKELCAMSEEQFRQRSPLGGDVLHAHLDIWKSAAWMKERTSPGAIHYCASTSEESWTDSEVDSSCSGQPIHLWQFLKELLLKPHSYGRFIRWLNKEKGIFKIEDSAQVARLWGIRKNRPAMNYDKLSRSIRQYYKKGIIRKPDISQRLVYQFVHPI
In short: as §1

[5] = biological target: T5, ETV7 (Homo sapiens, UniProt Q9Y603 1-341)
T5 sequence: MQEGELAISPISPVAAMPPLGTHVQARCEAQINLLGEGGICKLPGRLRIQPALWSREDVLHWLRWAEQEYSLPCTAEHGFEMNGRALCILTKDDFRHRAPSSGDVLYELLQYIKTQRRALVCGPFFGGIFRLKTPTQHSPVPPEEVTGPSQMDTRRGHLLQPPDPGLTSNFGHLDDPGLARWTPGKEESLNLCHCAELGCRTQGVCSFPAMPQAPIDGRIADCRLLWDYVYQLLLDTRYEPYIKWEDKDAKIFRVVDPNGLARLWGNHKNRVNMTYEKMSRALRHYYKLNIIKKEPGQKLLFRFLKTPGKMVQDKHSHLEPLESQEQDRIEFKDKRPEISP
In short: as §1

[6] = biological target: T6, ELF5 (Homo sapiens, UniProt Q9UKW6-2 1-255)
T6 sequence: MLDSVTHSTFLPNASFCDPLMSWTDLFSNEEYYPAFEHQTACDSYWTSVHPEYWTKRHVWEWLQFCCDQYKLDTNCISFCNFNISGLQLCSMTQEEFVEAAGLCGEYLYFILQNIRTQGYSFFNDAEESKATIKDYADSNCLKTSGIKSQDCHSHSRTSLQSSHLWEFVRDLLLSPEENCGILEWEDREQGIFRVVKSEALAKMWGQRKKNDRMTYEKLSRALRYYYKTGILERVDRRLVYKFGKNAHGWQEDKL
In short: as §1

[7] = biological target: T7, ETV3 (Homo sapiens, UniProt P41162-2 1-143)
T7 sequence: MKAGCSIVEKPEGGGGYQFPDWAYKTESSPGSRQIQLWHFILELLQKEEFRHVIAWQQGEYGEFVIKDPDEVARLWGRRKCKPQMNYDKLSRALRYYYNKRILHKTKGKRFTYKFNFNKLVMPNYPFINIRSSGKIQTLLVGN
In short: as §1

[8] = biological target: ETV6 (Homo sapiens, UniProt P41212 1-452)
In short: as §1

Sequence of ETV6 (P41212 whole entry): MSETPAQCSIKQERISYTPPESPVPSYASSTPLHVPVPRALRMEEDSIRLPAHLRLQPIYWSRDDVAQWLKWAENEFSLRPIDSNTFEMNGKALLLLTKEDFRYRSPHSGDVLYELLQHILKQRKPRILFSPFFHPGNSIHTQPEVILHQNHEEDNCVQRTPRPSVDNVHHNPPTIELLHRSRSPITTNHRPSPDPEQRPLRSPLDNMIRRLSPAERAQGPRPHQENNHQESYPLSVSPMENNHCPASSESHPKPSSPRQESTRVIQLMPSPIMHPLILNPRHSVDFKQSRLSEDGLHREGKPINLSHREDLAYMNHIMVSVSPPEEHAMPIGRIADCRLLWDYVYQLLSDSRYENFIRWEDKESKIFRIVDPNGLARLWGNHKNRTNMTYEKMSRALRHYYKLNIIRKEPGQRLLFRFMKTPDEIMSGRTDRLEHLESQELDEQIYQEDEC

Sequence	binding signal [1]	binding signal [2]	binding signal [3]	binding signal [4]	binding signal [5]	binding signal [6]	binding signal [7]	binding signal [8]
TCTATG	1.07 fold enrichment (6-mer frequency, TF over GST control)	1.08 fold enrichment (6-mer frequency, TF over GST control)	1.08 fold enrichment (6-mer frequency, TF over GST control)	1.05 fold enrichment (6-mer frequency, TF over GST control)	1.25 fold enrichment (6-mer frequency, TF over GST control)	1.07 fold enrichment (6-mer frequency, TF over GST control)	1.18 fold enrichment (6-mer frequency, TF over GST control)	–
TCATCG	1.06 fold enrichment (6-mer frequency, TF over GST control)	1.08 fold enrichment (6-mer frequency, TF over GST control)	–	–	–	–	–	–
CTGCCC	1.16 fold enrichment (6-mer frequency, TF over GST control)	1.22 fold enrichment (6-mer frequency, TF over GST control)	1.21 fold enrichment (6-mer frequency, TF over GST control)	1.23 fold enrichment (6-mer frequency, TF over GST control)	1.15 fold enrichment (6-mer frequency, TF over GST control)	1.19 fold enrichment (6-mer frequency, TF over GST control)	1.37 fold enrichment (6-mer frequency, TF over GST control)	1.16 fold enrichment (6-mer frequency, TF over GST control)
CCAACA	1.05 fold enrichment (6-mer frequency, TF over GST control)	1.01 fold enrichment (6-mer frequency, TF over GST control)	1.03 fold enrichment (6-mer frequency, TF over GST control)	1.06 fold enrichment (6-mer frequency, TF over GST control)	1.05 fold enrichment (6-mer frequency, TF over GST control)	1.01 fold enrichment (6-mer frequency, TF over GST control)	1.1 fold enrichment (6-mer frequency, TF over GST control)	–
TGTATC	1.39 fold enrichment (6-mer frequency, TF over GST control)	1.28 fold enrichment (6-mer frequency, TF over GST control)	1.42 fold enrichment (6-mer frequency, TF over GST control)	1.89 fold enrichment (6-mer frequency, TF over GST control)	1.31 fold enrichment (6-mer frequency, TF over GST control)	1.51 fold enrichment (6-mer frequency, TF over GST control)	1.54 fold enrichment (6-mer frequency, TF over GST control)	1.36 fold enrichment (6-mer frequency, TF over GST control)
GCTGAA	1.16 fold enrichment (6-mer frequency, TF over GST control)	1.13 fold enrichment (6-mer frequency, TF over GST control)	1.16 fold enrichment (6-mer frequency, TF over GST control)	1.17 fold enrichment (6-mer frequency, TF over GST control)	1.08 fold enrichment (6-mer frequency, TF over GST control)	1 fold enrichment (6-mer frequency, TF over GST control)	1.1 fold enrichment (6-mer frequency, TF over GST control)	1.09 fold enrichment (6-mer frequency, TF over GST control)
ATGGGT	1.36 fold enrichment (6-mer frequency, TF over GST control)	1.27 fold enrichment (6-mer frequency, TF over GST control)	1.37 fold enrichment (6-mer frequency, TF over GST control)	1.42 fold enrichment (6-mer frequency, TF over GST control)	1.41 fold enrichment (6-mer frequency, TF over GST control)	1.34 fold enrichment (6-mer frequency, TF over GST control)	1.3 fold enrichment (6-mer frequency, TF over GST control)	1.33 fold enrichment (6-mer frequency, TF over GST control)
AAGCTC	1.2 fold enrichment (6-mer frequency, TF over GST control)	1.2 fold enrichment (6-mer frequency, TF over GST control)	1.13 fold enrichment (6-mer frequency, TF over GST control)	1.06 fold enrichment (6-mer frequency, TF over GST control)	1.08 fold enrichment (6-mer frequency, TF over GST control)	1.07 fold enrichment (6-mer frequency, TF over GST control)	1.18 fold enrichment (6-mer frequency, TF over GST control)	1.23 fold enrichment (6-mer frequency, TF over GST control)
CGTCCC	1.35 fold enrichment (6-mer frequency, TF over GST control)	1.3 fold enrichment (6-mer frequency, TF over GST control)	1.38 fold enrichment (6-mer frequency, TF over GST control)	1.35 fold enrichment (6-mer frequency, TF over GST control)	1.22 fold enrichment (6-mer frequency, TF over GST control)	1.31 fold enrichment (6-mer frequency, TF over GST control)	1.41 fold enrichment (6-mer frequency, TF over GST control)	1.32 fold enrichment (6-mer frequency, TF over GST control)
CTCATA	1.35 fold enrichment (6-mer frequency, TF over GST control)	1.3 fold enrichment (6-mer frequency, TF over GST control)	1.35 fold enrichment (6-mer frequency, TF over GST control)	1.33 fold enrichment (6-mer frequency, TF over GST control)	1.32 fold enrichment (6-mer frequency, TF over GST control)	1.39 fold enrichment (6-mer frequency, TF over GST control)	1.26 fold enrichment (6-mer frequency, TF over GST control)	1.27 fold enrichment (6-mer frequency, TF over GST control)
